From PubChem BioAssay (NCI) come the findings set out here.

What all share (experiment): NCI-60 one-dose screen, 48 h (100 = growth as untreated, 0 = no growth, -100 = all killed)
Holding throughout (settings): 10 µM unless noted

Test [1] concerns HCT-15 colon.
Test [2] has as its system HT29 colon.
Test [3] concerns SNB-75 CNS.
Test [4] deals with SNB-19 CNS.
Test [5] deals with U251 CNS.
The subject of test [6] is PC-3 prostate.
Test [7] deals with SK-MEL-5 melanoma.
Test [8] concerns UACC-62 melanoma.
The test system of test [9] is LOX IMVI melanoma.
For test [10], the system named is SK-MEL-28 melanoma.
In test [11] the test system is EKVX NSCLC.
The subject of test [12] is SN12C renal.
For test [13], the system named is UO-31 renal.
The subject of test [14] is TK-10 renal.
The test system of test [15] is ACHN renal.
The test system of test [16] is CAKI-1 renal.
The test system of test [17] is A498 renal.
For test [18], the system named is CCRF-CEM leukemia.
The test system of test [19] is MOLT-4 leukemia.

This is part of a sample that, as a whole, favours compounds with a hit. Of some 83,000 tested, about 20% had one in any assay.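 Negative percent growth values reflect cell death: -40 means 40% of the cells present at the start died, and -100 means all died.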 Unmarked numbers belong to inactive results. Activity calls are given as the source filed them. How the source made its calls: active means growth percent below 10; inactive means the rest.

Turning to `Cc1cc(C2(c3ccc(O)c(C)c3)OS(=O)(=O)c3ccccc32)ccc1O`, the growth in test [1] is 117%; in test [2], 115%; in test [3] it was 91.6%; in test [4] it was 105%; in test [5], 107%; in test [6] it was 90.8%. In addition, the growth was 103% in [7]; 107% in test [8]; 104% in test [9]; 113% in [10]; 111% in test [11]; 101% in test [12]. The growth in [13] was 64.7%; in test [14], 111%; in test [15], 108%; in test [16], 97.6%; in test [17], 94.2%; in [18] it was 101%. The growth in [19] is 91.1%.

Turning to `O=C(Nc1nc2cccc(-c3ccc(CN4CCS(=O)(=O)CC4)cc3)n2n1)C1CC1`, the growth in test [1] is 94.7%; in test [2], 65.4%; in [3], 90.3%; in test [4], 48%; in test [5], 65.3%; in test [6], 76.9%. The growth in [7] is 74.6%; in [8] it was 87.6%; in [9] it was 60.4%; in [10] it was 90.2%; in [11] it was 106%; in test [12], 76.8%. For the same compound, the growth was 75.3% in [13]; 66.3% in test [14]; 93.6% in [15]; 88.4% in test [16]; 60.8% in test [17]; 30.9% in test [18]. Besides, the growth in test [19] was 41%.

As for `Cc1c(CN2CCN(C(=O)[C@H](C)O)CC2)sc2c(N3CCOCC3)nc(-c3cnc(N)nc3)nc12`, the growth in test [1] is 2.93% (active); in [2], -13% (active); in [3] it was -47.4% (active); in [4], 3.17% (active); in test [5], 6.95% (active); in [6], 8.68% (active). Besides, the growth in test [7] is -36.3% (active); in test [8], -62.6% (active); in test [9] it was 0.99% (active); in test [10], -30% (active); in [11], 1.75% (active); in test [12] it was 4.45% (active). The growth in test [13] is -30.6% (active); in test [14] it was -31.4% (active); in test [15], -11% (active); in test [16] it was -17.8% (active); in [17] it was -52.9% (active); in test [18], 7.59% (active). The growth in test [19] is 1.65% (active).

As for `CCOc1ccc(N=C(C)Nc2ccc(OCC)cc2)cc1`, the growth in test [1] was 92.1%; in [2], 109%; in test [3], 80.5%; in test [4], 99.2%; in test [5], 108%; in test [6] it was 93.2%. The growth in [7] is 109%; in test [8], 104%; in [9], 102%; in test [10], 113%; in test [11] it was 109%; in test [12] it was 102%. Moreover, the growth in test [13] is 82.3%; in test [14], 108%; in test [15], 99.5%; in test [16], 122%; in test [17], 100%; in test [18], 88%. Also, the growth in [19] is 93.8%.

For the compound `CC(C)[C@@H]1CC[C@@H]2[C@@H]1[C@H](OC(=O)/C=C/c1ccccc1)[C@]1(C(C)C)C[C@@H](OC(=O)CO)[C@@]2(C)O1`, the growth was 78% in test [1]; 75% in [2]; 38.1% in [3]; 99% in test [4]; 74.3% in test [5]; 30% in [6]. The growth in test [7] is 81.2%; in test [8] it was 84.3%; in test [9] it was 81%; in test [10], 104%; in test [11], 63%; in test [12], 49.7%. The growth is 3.86% (active) in [13]; 94.9% in [14]; 17% in test [15]; 65.5% in test [16]; -51.8% (active) in test [17]; 77.1% in test [18]. Besides, in [19], the growth is 58.4%.

On to `CNC(=O)CN1CCC(Oc2cc3c(Nc4cccc(Cl)c4F)ncnc3cc2OC)CC1`, for which the growth was 66.8% in test [1]; 36.8% in [2]; 20.9% in [3]; 70.3% in [4]; 80.4% in test [5]; 65.7% in test [6]. For the same compound, the growth was 77.2% in [7]; 86.8% in [8]; 37.7% in test [9]; 91.7% in [10]; 32.1% in test [11]; 42.7% in test [12]. In addition, the growth is 26.3% in test [13]; 1.03% (active) in test [14]; 8.22% (active) in test [15]; 10.6% in test [16]; 44.2% in test [17]; 64.7% in test [18]. In addition, the growth in test [19] was 51.7%.

On to `NC(=O)c1c(OCc2c(F)cc(Br)cc2F)nsc1NC(=O)NCCCCN1CCCC1`, for which the growth is 5.99% (active) in test [1]; -38.9% (active) in test [2]; -79.9% (active) in [3]; 5.06% (active) in test [4]; -83.3% (active) in [5]; 3.22% (active) in test [6]. Also, the growth was -99.1% (active) in test [7]; -75.6% (active) in [8]; -90.6% (active) in test [9]; -74.6% (active) in [10]; 4.31% (active) in test [11]; 0.752% (active) in [12]. Further, the growth in [13] was -76.8% (active); in test [14], -1.76% (active); in test [15], -29.7% (active); in [16] it was -26.2% (active); in test [17] it was -13.8% (active); in [18], 2.77% (active). Moreover, the growth in [19] is -16.4% (active).

For the compound `CSc1nc2ncncc2[nH]1`, the growth was 101% in test [1]; 99.4% in [2]; 86.7% in test [3]; 100% in test [4]; 101% in test [5]; 106% in test [6]. In addition, the growth in test [7] was 101%; in test [8], 104%; in test [9] it was 97.5%; in [10], 75.1%; in test [11], 91.2%; in test [12], 91.4%. The growth was 90.7% in test [13]; 102% in test [14]; 104% in test [15]; 621% in test [16]; 78.2% in [17]; 97.7% in test [18]. Moreover, the growth in test [19] is 95%.
